Inconclusive results are not listed. Where a call stands in place of a potency, no number is given. Activity calls are given as the source filed them. The call rests on the fitted dose curve; in most records, active means well fitted cell-killing curve with a large enough effect; inconclusive means small, poorly fitted or top-dose-only effect; inactive means no such curve, though single readings can be large or run the other way.
assay: qHTS of pediatric cancer cell lines to identify multiple opportunities for drug repurposing: Primary screen for A673 cells (AID 1347092); conditions: A673 Ewing sarcoma viability, CellTiter-Glo ATP luminescence, 48 h; series mostly up to 46 µM; further: nearly all actives have a fitted effect of over 45% in size
Method in brief: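 Luminescence from CellTiter-Glo, taken after 15 min at room temperature, served as the proxy for metabolically active cells following 48 h treatment. Both potency and efficacy were taken from curves fitted to the titration data.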
Potency means the concentration at half of the fitted maximal effect.

| SMILES | Potency |
| --- | --- |
| OC[C@H]1O[C@@H]2O[C@H]3[C@H](O)[C@@H](O)[C@@H](O[C@H]4[C@H](O)[C@@H](O)[C@@H](O[C@H]5[C@H](O)[C@@H](O)[C@@H](O[C@H]6[C@H](O)[C@@H](O)[C@@H](O[C@H]7[C@H](O)[C@@H](O)[C@@H](O[C@H]8[C@H](O)[C@@H](O)[C@@H](O[C@H]1[C@H](O)[C@H]2O)O[C@@H]8CO)O[C@@H]7CO)O[C@@H]6CO)O[C@@H]5CO)O[C@@H]4CO)O[C@@H]3CO | inactive |
| CCOCCn1c(N2CCCN(C)CC2)nc2ccccc21 | inactive |
| Nc1ccc(C(=O)NCC(=O)O)cc1 | inactive |
| O=S(=O)(O)c1ccc(O)cc1 | inactive |
| Cc1ncc(CO)c(C=O)c1O | inactive |
| CC(C)[C@@H]1CC[C@@H](C)CC1=O | inactive |
| N#CCC(=O)NN | inactive |
| C=C[C@H]1CN2CC[C@H]1C[C@@H]2[C@@H](O)c1ccnc2ccc(OC)cc12 | inactive |
| OCc1ccccn1 | inactive |
| O=C(O)C(Cc1cc(I)c(O)c(I)c1)c1ccccc1 (stereo not given) | inactive |
| CC(C)NCC(O)c1ccc2ccccc2c1 (stereo not given) | inactive |
| C[N+]1(CC2COC(c3ccccc3)(C3CCCCC3)O2)CCCCC1 (stereo not given) | inactive |
| CC(C)Nc1cccnc1N1CCN(C(=O)c2cc3cc(NS(C)(=O)=O)ccc3[nH]2)CC1 | inactive |
| C=C[C@H]1CN2CC[C@H]1C[C@H]2[C@H](O)c1ccnc2ccc(OC)cc12 | inactive |
| CC(=C(CCOC(=O)C(C)C)SSC(CCOC(=O)C(C)C)=C(C)N(C=O)Cc1cnc(C)nc1N)N(C=O)Cc1cnc(C)nc1N | inactive |
| CCN1/C(=C/C=C/c2sc3ccccc3[n+]2CC)Sc2ccccc21 | 580 nM (active) |

| SMILES | Potency |
| --- | --- |
| CCN1CCN(C(=O)N[C@@H](C(=O)N[C@@H]2C(=O)N3C(C(=O)O)=C(CSc4nnnn4C)CS[C@H]23)c2ccc(O)cc2)C(=O)C1=O | inactive |
| CC(=O)OCC1=C(C(=O)O)N2C(=O)[C@@H](NC(=O)CSc3ccncc3)[C@H]2SC1 | inactive |
| Nc1nc(-c2ccccc2)c(Br)c(=O)[nH]1 | inactive |
| CC(=O)Nc1ccc(OCC(O)CNC(C)C)cc1 (stereo not given) | inactive |
| OCCOCCN1CCN(C2=Nc3ccccc3Sc3ccccc32)CC1 | inactive |
| CC(O)Cn1cnc2c1c(=O)n(C)c(=O)n2C (stereo not given) | inactive |
| N[C@H](C(=O)O)[C@@H](O)c1ccc(O)c(O)c1 | inactive |
| Oc1c(Cl)cc(Cl)c(Cl)c1Cc1c(O)c(Cl)cc(Cl)c1Cl | 21100 nM (active) |
| C=C[C@@]1(C)CC(=O)[C@]2(O)[C@@]3(C)[C@@H](O)CCC(C)(C)[C@@H]3[C@H](O)[C@H](OC(C)=O)[C@@]2(C)O1 | inactive |
| CC(=O)Nc1ccc(OC(=O)c2ccccc2OC(C)=O)cc1 | inactive |
| CC(C)(C)CC(C)(C)c1ccc(O)c(-n2nc3ccccc3n2)c1 | inactive |
| CN(C)C(=O)Nc1ccc(Cl)c(Cl)c1 | inactive |
| CC(C)Cc1ccc(CC(=O)O)cc1 | inactive |
| O=C(O)CCC(=O)Nc1ccc(S(=O)(=O)Nc2nccs2)cc1 | inactive |
| CNCCc1ccccn1 | inactive |
| CN1CCC(OC(c2ccccc2)c2ccccc2)CC1 | inactive |

assay: qHTS of pediatric cancer cell lines to identify multiple opportunities for drug repurposing: Primary screen for SK-N-MC cells (AID 1347093); conditions: SK-N-MC viability, CellTiter-Glo luminescence, 48 h; series mostly up to 46 µM
Method in brief: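 Metabolically active cells were quantified by ATP-dependent luminescence (CellTiter-Glo, 15 min at room temperature) following 48 h treatment. Cells had been plated at 500-1,000 per well and settled for 5 h beforehand.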

| SMILES | Potency |
| --- | --- |
| C/C=C/C=N/NC(=O)c1ccncc1 | inactive |
| OC[C@H]1O[C@@H]2O[C@H]3[C@H](O)[C@@H](O)[C@@H](O[C@H]4[C@H](O)[C@@H](O)[C@@H](O[C@H]5[C@H](O)[C@@H](O)[C@@H](O[C@H]6[C@H](O)[C@@H](O)[C@@H](O[C@H]7[C@H](O)[C@@H](O)[C@@H](O[C@H]8[C@H](O)[C@@H](O)[C@@H](O[C@H]1[C@H](O)[C@H]2O)O[C@@H]8CO)O[C@@H]7CO)O[C@@H]6CO)O[C@@H]5CO)O[C@@H]4CO)O[C@@H]3CO | inactive |
| CCOCCn1c(N2CCCN(C)CC2)nc2ccccc21 | inactive |
| O=S(=O)(O)c1ccc(O)cc1 | inactive |
| Cc1ncc(CO)c(C=O)c1O | inactive |
| N#CCC(=O)NN | inactive |
| C=C[C@H]1CN2CC[C@H]1C[C@@H]2[C@@H](O)c1ccnc2ccc(OC)cc12 | inactive |
| OCc1ccccn1 | inactive |
| CC(C)NCC(O)c1ccc2ccccc2c1 (stereo not given) | inactive |
| CC(C)Nc1cccnc1N1CCN(C(=O)c2cc3cc(NS(C)(=O)=O)ccc3[nH]2)CC1 | inactive |
| C=C[C@H]1CN2CC[C@H]1C[C@H]2[C@H](O)c1ccnc2ccc(OC)cc12 | inactive |
| NC1CCN(c2nc3c(cc2F)c(=O)c(C(=O)O)cn3-c2ccc(F)cc2F)C1 (stereo not given) | inactive |
| CCN1/C(=C/C=C/c2sc3ccccc3[n+]2CC)Sc2ccccc21 | 1300 nM (active) |
| CCN1CCN(C(=O)N[C@@H](C(=O)N[C@@H]2C(=O)N3C(C(=O)O)=C(CSc4nnnn4C)CS[C@H]23)c2ccc(O)cc2)C(=O)C1=O | inactive |
| Nc1nc(-c2ccccc2)c(Br)c(=O)[nH]1 | inactive |
| OCCOCCN1CCN(C2=Nc3ccccc3Sc3ccccc32)CC1 | inactive |
| CC(O)Cn1cnc2c1c(=O)n(C)c(=O)n2C (stereo not given) | inactive |
| C=C[C@@]1(C)CC(=O)[C@]2(O)[C@@]3(C)[C@@H](O)CCC(C)(C)[C@@H]3[C@H](O)[C@H](OC(C)=O)[C@@]2(C)O1 | inactive |
| CC(=O)Nc1ccc(OC(=O)c2ccccc2OC(C)=O)cc1 | inactive |
| CN(C)C(=O)Nc1ccc(Cl)c(Cl)c1 | inactive |
| CC(C)Cc1ccc(CC(=O)O)cc1 | inactive |
| CNCCc1ccccn1 | inactive |
| CN1CCC(OC(c2ccccc2)c2ccccc2)CC1 | inactive |
